Holding throughout (experiment): NCI-60 one-dose screen, 48 h (100 = growth as untreated, 0 = no growth, -100 = all killed)
Holding throughout (conditions): 10 µM

The subject of test [1] is NCI-H23 lung.
Test [2] relates to NCI-H226 lung.
The test system of test [3] is NCI-H322M lung.
Test [4] relates to HOP-62 NSCLC.
In test [5] the test system is NCI-H460 lung.
The subject of test [6] is NCI-H522 lung.
Test [7] deals with A549/ATCC NSCLC.
For test [8], the system named is 786-0 renal.
Test [9] deals with COLO 205 colon.
The subject of test [10] is DU-145 prostate.

SMILES strings stand for the structures. About 83,000 compounds went through this panel and 20% of them were active in at least one assay; those are over-represented in the sample as a whole.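 Cells were grown in 96-well plates and exposed to the test compound at a single concentration for 48 hours; results are reported as percent growth, with values below 10 considered active.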 Unmarked numbers belong to inactive results. Active and inactive are the calls of the source.

In the case of `NC1(C(=O)O)CSSC1`, the growth was 49.8% in test [1]; 60.5% in [2]; 109% in [3]; 35.9% in [4]; 13.3% in [5]; 121% in test [6]. In addition, the growth was 22.1% in test [7], 107% in test [8], 102% in test [9] and 78.8% in [10].

On to `CCCCOc1ccc(NC(=O)Nc2nnc(C)s2)cc1`, for which the growth in test [1] is 96.8%; in test [2] it was 101%; in [3], 103%; in test [4], 102%; in test [5], 102%; in test [6] it was -36.8% (active). For the same compound, the growth in [7] is 41.4%; in test [8], 93.5%; in test [9], 120%; in [10], 120%.

Regarding `N#CSCC1CC(O)(c2ccccc2)CC(c2ccc(Cl)cc2)O1` (stereo not given), the growth in test [1] is 35.6%; in [2], 89.3%; in test [3] it was 52.4%; in [4], 75.1%; in [5], 37.2%; in test [6], 4.64% (active). Also, the growth in [7] was 68.5%; in test [8], 37%; in test [9], 59.2%; in [10], 33%.

Consider `CC/C(=N\N=C(/CC)c1ccc(Br)cc1)c1ccc(Br)cc1`, for which the growth in test [1] was 86.2%; in test [2], 94%; in [3], 108%; in test [4], 94.9%; in test [5], 105%; in test [6] it was 71.5%. For the same compound, the growth in test [7] is 98.7%; in test [8] it was 98.9%; in test [9], 100%; in [10], 116%.

Regarding `COc1ccc2c(c1)nc(N)c1c3cccnc3cn21`, the growth in test [1] is 33.9%; in [2], 69.4%; in test [3], 72.5%; in [4], 42%; in test [5] it was 1.19% (active); in test [6], -2.48% (active). Further, the growth in test [7] is 11.8%; in [8], 22.7%; in test [9], -31.5% (active); in [10] it was 5.32% (active).

Consider `O=S(=O)(NCCCNc1nccc(-c2c(-c3ccc(F)cc3)nc3sccn23)n1)c1ccc2ccccc2c1`, for which the growth in test [1] was 66.2%; in [2] it was 57.4%; in test [3], 49.6%; in test [4], 81.3%; in test [5], 22.7%; in [6], 46.2%. In addition, the growth in test [7] was 28.9%; in test [8] it was 55.5%; in [9], 10.1%; in test [10], 46.4%.

For `O=C(NN1C(=O)CSC1c1ccc(Cl)cc1)c1cccnc1` (stereo not given), the growth in test [1] was 86.8%; in [2], 249%; in [3], 98.9%; in test [4], 93.7%; in test [5], 103%; in test [6], 87.1%. The growth in test [7] was 113%; in test [8], 92%; in test [9], 110%; in test [10] it was 52.2%.

As to `COc1cc(Nc2ncnc(Nc3ccc4c(n3)NC(=O)C(C)(C)O4)n2)cc(OC)c1OC`, the growth in test [1] is 25.5%; in test [2], -27.7% (active); in test [3], 4.97% (active); in test [4] it was 13.6%; in [5], 12.1%; in test [6], -11.6% (active). The growth in test [7] was -23.1% (active); in test [8], 8.87% (active); in test [9], -2.65% (active); in [10], 18.8%.

Consider `NC(=O)CC1(c2ccccc2)CCCCC1`, for which the growth was 103% in test [1]; 110% in test [2]; 90.9% in [3]; 102% in [4]; 104% in test [5]; 96% in test [6]. Also, the growth in test [7] was 116%; in test [8], 97.1%; in test [9], 103%; in test [10], 107%.

As for `CCOC(=O)N1C/C(=C/c2ccc(OC)cc2)C(=O)/C(=C/c2ccc(OC)cc2)C1`, the growth in test [1] is 46.3%; in test [2] it was 23.8%; in [3], 71.1%; in [4], 29.5%; in test [5], 42%; in test [6] it was 39%. Also, the growth was 21.4% in test [7], -2.34% (active) in test [8], 24.5% in [9] and 17.7% in test [10].

Turning to `CCc1ccc2c(c1)N(CCO)C1=C(C(=O)OC1)C2c1cc(OC)c(OC)c(OC)c1` (stereo not given), the growth was 19.5% in [1]; 3.03% (active) in test [2]; 13.7% in [3]; 28.8% in test [4]; 2.43% (active) in [5]; -40.4% (active) in test [6]. Moreover, the growth in test [7] is 16.3%; in [8], 20.2%; in [9], -69.3% (active); in test [10], -28.3% (active).

In the case of `CCN(CC)CCCOCCCNc1cc(OC)cc2cccnc12`, the growth in test [1] was 83.8%; in test [2] it was 85%; in test [3], 98.7%; in test [4], 91.7%; in test [5] it was 103%; in [6], 82.5%. In addition, the growth is 93.4% in test [7], 104% in test [8], 31.2% in [9] and 116% in [10].

Turning to `O=C1/C(=C/c2ccc(Cl)cc2)SC(=Nc2ccc(Cl)cc2)N1Cc1nc2ccccc2[nH]1`, the growth in test [1] is 78.7%; in test [2], 81.5%; in test [3], 95.4%; in [4], 68.6%; in [5], 85.3%; in test [6], 76.4%. Besides, the growth in [7] was 70.8%; in [8] it was 92.3%; in test [9], 98%; in test [10], 93.7%.

The values are drawn from PubChem BioAssay (NCI).
